Compound activity from PubChem BioAssay.
D1 ag = human D1 receptor agonism; P21728; AID 504660; HEK293 T-REx D1 cells, calcium flux, agonist mode; activation, % at 2 µM; 360,000 tested, 1% active; in the data active = activation above about 30%; note: 0% is about no effect
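Tetracycline-induced HEK293 TREx D1 cells, force-coupled to calcium signalling, were dye-loaded with a no-wash calcium kit. Compound was pin-added after a 10 s baseline. Fluorescence was read kinetically at 1 cycle/s for 180 s, with calcium rises flagged as agonism.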
GALK inh = galactokinase (human) inhibition. Purified GALK, Kinase-Glo residual ATP luminescence. Potency, µM (top dose mostly 57.5 µM), inactives show at the highest dose activity change, negative = inhibition, actives largely listed as inhibitors. 270,000 tested, 0.007% active. AID 1868; note: potency is the fitted concentration of half-maximal effect; % is set by controls: 0 for no effect and ±100 for the full control effect
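GALK at 5 nM final was combined with compound, 35 uM ATP and 100 uM galactose in HEPES pH8.0 with MgCl2 and DTT. The reaction ran one hour at room temperature before luminescent ATP detection.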
D1 potentiator = potentiators of human D1 dopamine receptor; P21728; HEK293 TREx D1 cells, calcium flux, dopamine EC20 potentiation; potentiation, % at 10 µM; 360,000 tested, 0.036% active; in the data active = potentiation above about 30%; note: 0% is about no effect
Eya2 inh = Eya2 (human) phosphatase inhibition; O00167; 330,000 tested, 0.006% active; Potency, µM (highest dose often 76.9 µM), without a hit: at the highest dose activity, negative = inhibition, hits mostly inhibitors; recombinant Eya2, OMFP fluorescence dephosphorylation (OMFP is methylfluorescein phosphate); AID 488837; note: potency is the fitted concentration of half-maximal effect; % is set by controls: 0 for no effect and ±100 for the full control effect
Target sequence (O00167 whole entry, looked up): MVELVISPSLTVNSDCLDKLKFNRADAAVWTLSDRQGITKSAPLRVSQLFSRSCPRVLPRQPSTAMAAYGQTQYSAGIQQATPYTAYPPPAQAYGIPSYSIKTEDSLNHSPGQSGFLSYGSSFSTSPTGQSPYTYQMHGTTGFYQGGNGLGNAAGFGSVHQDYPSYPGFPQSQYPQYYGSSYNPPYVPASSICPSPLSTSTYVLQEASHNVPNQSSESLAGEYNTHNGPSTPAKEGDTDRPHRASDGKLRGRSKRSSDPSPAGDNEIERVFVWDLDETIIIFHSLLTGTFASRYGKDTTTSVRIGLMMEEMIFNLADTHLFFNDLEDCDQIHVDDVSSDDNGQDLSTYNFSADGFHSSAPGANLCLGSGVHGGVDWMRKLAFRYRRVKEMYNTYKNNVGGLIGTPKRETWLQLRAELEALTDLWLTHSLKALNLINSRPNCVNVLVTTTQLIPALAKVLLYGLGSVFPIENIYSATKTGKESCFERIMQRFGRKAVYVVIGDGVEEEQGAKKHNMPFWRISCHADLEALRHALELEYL
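Eya2 (0.2 uM) preincubated 10 min at ambient with compound, then OMFP substrate added at 50 uM; 10 min reaction in 50 mM HEPES pH 7.5, 50 mM NaCl, 5 uM MgCl2, 0.05% BSA, 1 mM DTT. Fluorescence read at Ex 485/Em 525 nm.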
D1 antagonist = blocks dopamine activation of the human D1 receptor. P21728. HEK293 TREx D1 cells, calcium flux, dopamine EC80; stronger effect = lower value. activity change, negative = inhibition, % at 10 µM. 360,000 tested, 3.2% active. AID 504652; in the data active = activity change below about -30%; note: % is set by controls: 0 for no effect and ±100 for the full control effect
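HEK293 T-REx cells expressing inducible, force-coupled D1 receptor; no-wash Ca dye, 30–90 min RT. Cmpd → 180 s read at 1 Hz → EC80 DA → 180 s read.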
USP2a block = inhibitors of human ubiquitin-specific protease USP2a; O75604; USP2 core, Ub-CHOP2 coupled fluorogenic reporter, 485/531; Potency, µM (titrated, usually from 38.3 µM), for inactives: at the top dose activity change, negative = inhibition, actives largely listed as inhibitors; 330,000 tested, 0.01% active; AID 463254;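 note: potency is the fitted concentration of half-maximal effect; plate controls were DMSO wells for no effect and full inhibition by NEM control for full effect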
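USP2 core (10nM final) preincubated 30min RT with compound in 20mM Tris-HCl pH 8.0, 2mM CaCl2, 2mM beta-mercaptoethanol, 0.05% CHAPS; 25nM Ub-CHOP2 plus 25nM reporter substrate added, fluorescence (Ex485/Em531) read after 60min.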
* hit, by the source's call; ! = a repeat was not active. In the library only some 3.9% were active in any assay of this set; here they are far more common. Unless noted, calls come from the whole dose curve; as a rule, active = well fitted inhibition curve with a large enough effect; inconclusive = small, poorly fitted or top-dose-only effect, or effect the other way; inactive = flat fitted curve, though single readings scatter.

For O=C(NCc1ccccc1)c1cccc(COc2cccc(Cl)c2)c1 the results were D1 ag 2, GALK inh 2%, D1 potentiator -3, Eya2 inh 9%, D1 antagonist -10 and USP2a block 2%.
COc1ccc(OC)c(-n2c3c(cc(-c4nc(-c5ccc(Cl)cc5)cs4)c2=O)C(=O)CC(C)(C)C3)c1 was read as D1 ag 0, D1 potentiator 2 and D1 antagonist -26.
For COc1ccc(C(=O)N(Cc2ccccc2)c2cccc(C)c2)cc1 the results were D1 ag 10, GALK inh -3%, D1 potentiator 1, Eya2 inh 12%, D1 antagonist 1 and USP2a block 0%.
Screening Cc1cc(=O)n(Cc2c(F)cccc2Cl)c2c1c(C)nn2-c1cccc(F)c1 returned D1 ag 6, D1 potentiator -4 and D1 antagonist -3.
Screening Cc1ccc(OCCCn2ccnc2)c(Br)c1 returned D1 ag 5, GALK inh 3%, D1 potentiator -7, Eya2 inh -10%, D1 antagonist -68* and USP2a block -2%.
For CCN1CCN(C(c2cccs2)C(C)NC(=O)c2cccnc2)CC1 (configuration not stated) the results were D1 ag 2, GALK inh 0%, D1 potentiator -5, Eya2 inh -2%, D1 antagonist 1 and USP2a block 1%.
Screening CCN(C(=O)Cn1c(=O)n(Cc2ccc3c(c2)OCO3)c(=O)c2ccc(C(=O)NC3CCCCC3)cc21)c1cccc(C)c1 returned D1 ag 7, D1 potentiator -2 and D1 antagonist -54*.
For COc1ccc(N(C)C(=O)c2nc(-c3cccc(F)c3)n3c2CCCCC3)c(OC)c1 the results were D1 ag 1, D1 potentiator -3 and D1 antagonist 7.
For O=C(NCCc1ccc(Cl)cc1)c1cccs1 the results were D1 ag 1, GALK inh 0%, D1 potentiator 0, Eya2 inh 2%, D1 antagonist -33* and USP2a block 1%.
For COc1cccc(NC(=O)Cc2csc(COc3cccc(C)c3)n2)c1 the results were D1 ag 3, D1 potentiator 1 and D1 antagonist 5.
Cc1ccc(C)n1-n1cnc2sc3c(c2c1=O)CCC3 was read as D1 ag 2, GALK inh -1%, D1 potentiator -11, Eya2 inh 17%, D1 antagonist -33* and USP2a block 2%.
Cn1c(=O)c(=O)n(C)c2cc(N3CCCC3)c(NC(=O)c3ccccc3F)cc21 was read as D1 ag 0, D1 potentiator 0 and D1 antagonist 1.
CC(C)(C)C(=O)C1=C(O)C(=O)N(Cc2ccccc2)C1c1ccccc1F (configuration not stated) was read as D1 ag 54*, GALK inh 4%, D1 potentiator -6, Eya2 inh 0%, D1 antagonist -13 and USP2a block -1%.
Screening CC(NS(=O)(=O)c1ccc(Cl)cc1)C(=O)OCC(=O)Nc1ccc(N(C)C)cc1 (configuration not stated) returned D1 ag 1, D1 potentiator -1, Eya2 inh -9%, D1 antagonist -45* and USP2a block 0%.
For CCc1ccc(-c2cc(C)no2)cc1S(=O)(=O)Nc1ccc(C)cn1 the results were D1 ag 0, GALK inh 2%, D1 potentiator 2, Eya2 inh 3%, D1 antagonist -45*! and USP2a block -1%.
For CN1CCCCC1CCN1c2ccccc2Sc2ccc(S(C)=O)cc21 (configuration not stated) the results were D1 ag 7, GALK inh 0%, D1 potentiator -4, Eya2 inh -16%, D1 antagonist -84* and USP2a block -1%.
Screening NC(=O)c1ccc(NC(=O)COC(=O)/C=C/c2ccc3c(c2)OCO3)cc1 returned D1 ag 8, GALK inh -2%, D1 potentiator 1, Eya2 inh 2%, D1 antagonist -41* and USP2a block 0%.
Screening CC(=O)Nc1cc(C(=O)NCc2ccc(C)cc2)ccc1S(=O)(=O)c1ccc(Cl)cc1 returned D1 ag -1, D1 potentiator 1 and D1 antagonist 5.
`FC(F)(F)c1nnc(Nc2ccc(Cl)cc2)s1` gave D1 ag 12, GALK inh 0%, D1 potentiator -5, Eya2 inh -9%, D1 antagonist -30* and USP2a block 1%.
For CN(Cc1nccs1)C(=O)c1ccc(OC2CCN(CCc3ccccc3)CC2)cc1 the results were D1 ag 6, GALK inh 3%, D1 potentiator -11, Eya2 inh -9%, D1 antagonist -54* and USP2a block 2%.
Screening Cc1cc(OCC(=O)Nc2ccncc2)ccc1Br returned D1 ag 13, GALK inh 3%, D1 potentiator -2, Eya2 inh 7%, D1 antagonist -32* and USP2a block 2%.
Cc1cc(C)nc(Nc2ncc(O)n2-c2ccc(Br)cc2)n1 was read as D1 ag 10, GALK inh -1%, D1 potentiator -7, Eya2 inh -6%, D1 antagonist -48* and USP2a block 1%.
CSc1ccc(CN(C)C(=O)c2cccc(S(=O)(=O)NCc3ccccc3)c2)cc1 was read as D1 ag 16, GALK inh 5%, D1 potentiator -11, Eya2 inh -4%, D1 antagonist -33* and USP2a block 0%.
Screening COc1ccc(Cl)cc1NC(=O)C(C)n1c(=O)cc(C(F)(F)F)c2c(C)nn(C)c21 (configuration not stated) returned D1 ag 5, D1 potentiator -1 and D1 antagonist 26.
`N#Cc1c(-c2ccccc2)[nH]c(=O)[nH]c1=O` gave D1 ag 4, GALK inh 3%, D1 potentiator 0, Eya2 inh 3%, D1 antagonist -35* and USP2a block 2%.
Screening Cc1ccc(/C=N/Nc2cc(C)nc(NCc3ccccc3)n2)cc1 returned D1 ag 2, GALK inh -2%, D1 potentiator -6, Eya2 inh 3%, D1 antagonist -10 and USP2a block 1%.
Screening CC(C)Cn1cnc2c1c(=O)[nH]c(=O)n2Cc1ccccc1 returned D1 ag 2, D1 potentiator -2, Eya2 inh -11%, D1 antagonist -47* and USP2a block 1%.
`Cc1nc(-c2ccc(S(=O)(=O)N3CCCN(CCc4ccccc4)CC3)s2)cs1` gave D1 ag 31*, GALK inh 0%, D1 potentiator -4, Eya2 inh -2%, D1 antagonist -22 and USP2a block -2%.
